Test results as given in ChEMBL document CHEMBL1961873, “Compounds: GSK PKIS; Assays: Nanosyn kinase panel” (2012).

Key:
[1] = molecular target: RAC-alpha serine/threonine-protein kinase (Homo sapiens) (UniProt P31749); conditions: at 0.1 µM
[2] = molecular target: RAC-alpha serine/threonine-protein kinase (Homo sapiens) (UniProt P31749); conditions: at 1 µM
[3] = molecular target: RAC-beta serine/threonine-protein kinase (Homo sapiens) (UniProt P31751); conditions: at 0.1 µM
[4] = molecular target: RAC-beta serine/threonine-protein kinase (Homo sapiens) (UniProt P31751); conditions: at 1 µM
[5] = molecular target: RAC-gamma serine/threonine-protein kinase (Homo sapiens) (UniProt Q9Y243); conditions: at 0.1 µM
[6] = molecular target: RAC-gamma serine/threonine-protein kinase (Homo sapiens) (UniProt Q9Y243); conditions: at 1 µM
[7] = molecular target: G protein-coupled receptor kinase 6 (Homo sapiens) (UniProt P43250); conditions: at 0.1 µM
[8] = molecular target: G protein-coupled receptor kinase 6 (Homo sapiens) (UniProt P43250); conditions: at 1 µM
[9] = molecular target: T1, Rhodopsin kinase GRK7 (Homo sapiens) (UniProt Q8WTQ7); conditions: at 0.1 µM
T1 sequence (whole entry): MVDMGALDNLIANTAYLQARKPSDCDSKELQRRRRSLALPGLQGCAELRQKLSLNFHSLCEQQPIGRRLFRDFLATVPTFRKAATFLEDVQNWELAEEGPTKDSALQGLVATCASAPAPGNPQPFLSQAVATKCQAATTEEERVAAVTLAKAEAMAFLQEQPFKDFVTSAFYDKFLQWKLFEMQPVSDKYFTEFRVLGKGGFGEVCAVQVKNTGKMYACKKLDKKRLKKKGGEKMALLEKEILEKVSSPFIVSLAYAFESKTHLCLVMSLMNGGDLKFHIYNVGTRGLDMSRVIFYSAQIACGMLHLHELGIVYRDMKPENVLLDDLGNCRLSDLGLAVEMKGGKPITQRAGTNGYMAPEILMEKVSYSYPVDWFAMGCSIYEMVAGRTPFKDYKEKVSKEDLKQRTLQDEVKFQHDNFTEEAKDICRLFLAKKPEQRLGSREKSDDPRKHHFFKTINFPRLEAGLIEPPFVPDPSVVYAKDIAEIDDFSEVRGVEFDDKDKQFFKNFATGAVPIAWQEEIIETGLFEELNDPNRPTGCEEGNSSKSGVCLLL

[10] = molecular target: T1, Rhodopsin kinase GRK7 (Homo sapiens); conditions: at 1 µM

Chain of RAC-gamma serine/threonine-protein kinase (Homo sapiens) (Q9Y243 whole entry): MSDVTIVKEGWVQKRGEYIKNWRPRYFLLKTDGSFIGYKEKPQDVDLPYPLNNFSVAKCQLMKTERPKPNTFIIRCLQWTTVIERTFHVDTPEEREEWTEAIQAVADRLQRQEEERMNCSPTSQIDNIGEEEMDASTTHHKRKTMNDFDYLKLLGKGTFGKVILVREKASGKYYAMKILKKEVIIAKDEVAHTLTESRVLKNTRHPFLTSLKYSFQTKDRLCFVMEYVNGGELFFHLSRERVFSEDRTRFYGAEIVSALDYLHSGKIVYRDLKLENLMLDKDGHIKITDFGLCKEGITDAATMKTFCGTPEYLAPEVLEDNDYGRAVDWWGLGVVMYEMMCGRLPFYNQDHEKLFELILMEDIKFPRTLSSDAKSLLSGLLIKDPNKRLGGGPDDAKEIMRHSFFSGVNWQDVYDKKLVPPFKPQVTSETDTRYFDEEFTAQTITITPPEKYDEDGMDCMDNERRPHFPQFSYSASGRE
Chain of G protein-coupled receptor kinase 6 (Homo sapiens) (P43250 whole entry, looked up): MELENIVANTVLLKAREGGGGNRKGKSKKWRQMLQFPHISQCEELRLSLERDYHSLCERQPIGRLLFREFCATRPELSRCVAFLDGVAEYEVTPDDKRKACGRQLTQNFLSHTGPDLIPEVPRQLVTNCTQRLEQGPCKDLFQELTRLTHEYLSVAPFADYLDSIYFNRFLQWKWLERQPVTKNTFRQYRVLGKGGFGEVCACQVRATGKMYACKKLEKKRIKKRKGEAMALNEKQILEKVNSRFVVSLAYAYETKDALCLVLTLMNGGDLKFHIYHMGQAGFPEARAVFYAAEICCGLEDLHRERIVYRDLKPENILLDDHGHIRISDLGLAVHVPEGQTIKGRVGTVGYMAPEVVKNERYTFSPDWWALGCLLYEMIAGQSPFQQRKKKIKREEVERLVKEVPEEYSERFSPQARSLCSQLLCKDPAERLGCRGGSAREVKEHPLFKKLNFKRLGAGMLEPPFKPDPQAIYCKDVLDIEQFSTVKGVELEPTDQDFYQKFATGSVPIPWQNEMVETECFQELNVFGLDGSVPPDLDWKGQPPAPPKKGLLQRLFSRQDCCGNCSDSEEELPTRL
Chain of RAC-alpha serine/threonine-protein kinase (Homo sapiens) (P31749 whole entry): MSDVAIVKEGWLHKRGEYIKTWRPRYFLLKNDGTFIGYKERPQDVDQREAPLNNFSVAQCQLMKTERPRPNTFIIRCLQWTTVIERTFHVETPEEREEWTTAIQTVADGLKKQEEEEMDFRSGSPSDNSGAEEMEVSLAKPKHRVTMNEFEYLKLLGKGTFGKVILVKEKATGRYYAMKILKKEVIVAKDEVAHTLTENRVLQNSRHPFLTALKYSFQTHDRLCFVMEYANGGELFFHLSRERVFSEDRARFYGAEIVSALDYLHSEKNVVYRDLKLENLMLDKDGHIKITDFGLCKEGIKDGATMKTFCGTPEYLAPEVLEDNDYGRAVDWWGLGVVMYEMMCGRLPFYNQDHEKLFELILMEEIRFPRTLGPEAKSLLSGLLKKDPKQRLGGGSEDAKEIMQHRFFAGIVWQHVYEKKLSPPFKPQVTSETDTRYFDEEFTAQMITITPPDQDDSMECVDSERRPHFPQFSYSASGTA
Chain of RAC-beta serine/threonine-protein kinase (Homo sapiens) (P31751 whole entry): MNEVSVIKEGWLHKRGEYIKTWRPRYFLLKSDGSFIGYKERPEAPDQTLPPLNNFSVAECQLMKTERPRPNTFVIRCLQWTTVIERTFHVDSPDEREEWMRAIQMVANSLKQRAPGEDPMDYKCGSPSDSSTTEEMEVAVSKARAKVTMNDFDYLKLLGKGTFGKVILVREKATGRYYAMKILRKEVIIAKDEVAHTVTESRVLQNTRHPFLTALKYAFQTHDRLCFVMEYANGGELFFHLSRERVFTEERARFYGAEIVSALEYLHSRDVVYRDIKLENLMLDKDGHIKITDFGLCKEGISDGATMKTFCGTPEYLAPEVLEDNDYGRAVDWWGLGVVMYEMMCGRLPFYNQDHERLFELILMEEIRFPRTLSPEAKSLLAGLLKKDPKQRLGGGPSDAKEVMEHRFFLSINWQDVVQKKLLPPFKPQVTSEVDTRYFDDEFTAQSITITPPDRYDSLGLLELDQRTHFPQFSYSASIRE

| SMILES | inhibition [1] | inhibition [2] | inhibition [3] | inhibition [4] | inhibition [5] | inhibition [6] | inhibition [7] | inhibition [8] | inhibition [9] | inhibition [10] |
| --- | --- | --- | --- | --- | --- | --- | --- | --- | --- | --- |
| CNC(=O)c1cncc(/C=C/c2c(C)cccc2C)c1 | -2.43% | -2.92% | -3.43% | -4.29% | -2.01% | -2.42% | 4.6% | -0.29% | 1.47% | -7.66% |
| c1ccc(-c2n[nH]cc2-c2ccnc(-c3ccc(OCCN4CCOCC4)cc3)c2)nc1 | -0.28% | 0.23% | -0.23% | -0.3% | -0.26% | 0.6% | -5.07% | -7.11% | 1.66% | -0.22% |
| COc1ccc(-c2ccc3c(NC(=O)C4CC4)n[nH]c3n2)cc1 | -0.03% | 0.55% | 0.33% | 0.37% | 3.49% | 0.37% | 5.32% | 9.55% | 2.9% | 10.4% |
| FC(F)(F)c1cccc(Nc2nccc(-c3cnn4nc(-c5ccccc5)ccc34)n2)c1 | 0.83% | 0.65% | 0.62% | 1.58% | 0.22% | -2.03% | -2.23% | -0.87% | 4.12% | 6.07% |
| CS(=O)(=O)CCNCc1ccc(-c2ccc3ncnc(Nc4ccc(OCc5ccccc5)c(Br)c4)c3c2)o1 | -2.58% | -2.2% | -3.3% | -3.04% | -3.44% | -0.54% | -2.27% | 2.12% | 10.1% | 0.45% |
| CN(C)c1ccc2c(c1)/C(=C/Nc1ccc(S(N)(=O)=O)cc1)C(=O)N2 | 0.14% | -0.46% | 0.75% | 1.06% | 2.06% | 1.85% | 3.15% | 5.15% | 0.97% | 8.73% |
| CCS(=O)(=O)c1ccc(OC)c(Nc2ncc(-c3cccc(-c4ccccc4F)c3)o2)c1 | -0.24% | -0.11% | 0.25% | 0.43% | 1.02% | -0.29% | 1.94% | -0.56% | 0.7% | -0.85% |
| Fc1ccc(-c2ncn(C3CCNCC3)c2-c2ccnc(Oc3ccc(F)c(F)c3)n2)cc1 | -3% | -3.59% | -3.3% | -2.56% | -2.6% | -1.9% | -0.72% | 2.05% | 9.11% | 1.73% |
| COc1cccc(-n2cnc3c(N/N=C/c4ccncc4)ncnc32)c1 | -4.15% | -3.41% | -3.57% | -4.73% | -4.17% | -3.32% | 2.45% | 8.28% | 1.71% | 5.64% |
| COc1cccc(/C=N/Nc2ncnc3c2cnn3-c2cccc(OC)c2)c1 | 1.02% | -0.26% | 2.42% | 1.51% | 2.66% | 3.67% | 5.6% | 4.38% | 9.5% | 5.51% |
| N#Cc1ccc(Oc2nccc(-c3c(-c4ccc(F)cc4)ncn3C3CCNCC3)n2)cc1 | -0.06% | 0.41% | 0.99% | 3.57% | 2.37% | 2.2% | -0.24% | 2.68% | 8.83% | 5.35% |
| C[C@@H](Oc1cc(-n2cnc3ccc(OCC4CCN(C)CC4)cc32)sc1C(N)=O)c1ccccc1Cl | 0.75% | 0.38% | 1.73% | 2.79% | 0.98% | 3.81% | 4.28% | 9.48% | 10.8% | 9.71% |
| CCc1ccc(Oc2nccc(-c3c(-c4ccc(F)cc4)ncn3C3CCNCC3)n2)cc1 | 2.02% | 3.72% | 2.05% | 3.62% | 2.08% | 11.5% | 3.46% | 4.51% | 6.57% | 7.25% |
| COc1cc2ncn(-c3cc(OCc4cccs4)c(C(N)=O)s3)c2cc1OC | -2.85% | -1.83% | -1.63% | -2.73% | -3.06% | -3.04% | 4.35% | 17.9% | 5.59% | 13% |
| NS(=O)(=O)c1ccc(N/N=C2\C(=O)Nc3ccc(C(=O)NCCCn4ccnc4)cc32)cc1 | -0.12% | 0.95% | 2.05% | 2.17% | 0.96% | 2.49% | 5.79% | 16.3% | 7.64% | 18% |
| C/C(Nc1ccc(S(N)(=O)=O)cc1)=C1/C(=O)Nc2ccccc21 | -0.64% | -1.45% | -3.63% | -0.17% | -2.53% | -0.18% | -0.76% | 9.44% | -7.29% | 2.76% |
| Fc1ccc(-c2ncn(C3CCNCC3)c2-c2ccnc(Oc3ccc4c(c3)OCO4)n2)cc1 | 2.04% | 1.04% | 0.93% | 2.21% | 0.23% | 3.88% | 0.51% | 2.27% | 9.41% | 2.9% |
